The values below come from PubChem BioAssay (NCATS).

Several values for one entry are separate records, joined by “and”; a condition that tells them apart may be missing. Equal entries are not always repeated. Inconclusive results are not listed. Activity calls are given as the source filed them. Calls follow the shape of the full dose curve.

The nature of experiment [1]: Cytotoxicity counterscreen for inhibitors of SARS-CoV-2 cell entry (AID 1645845). Also: nearly all actives have a fitted effect of over 50% in size. The settings on record: outcome: dose series up to 57.1 µM unless noted. The procedure, abridged: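 ATP-content luminescence (ATPLite 1step, 15 min RT) read after 48 h compound exposure of Expi293F cells stably expressing human ACE2; normalized to cells-only wells and media-only wells.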
In general terms: The purpose of a counterscreen is to sort out artefacts and off-target activity.

Experiment [2] can be described thus: Primary qHTS to identify inhibitors of SARS-CoV-2 cell entry (AID 1645846). Also: nearly all actives have a fitted effect of over 45% in size. The settings on record: SARS-CoV-2 pseudovirus cell entry assay, luminescence; activity change, negative = inhibition: at 57.1 µM (top of the series) unless noted. In a few lines:
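Using luciferase-reporting pseudoviruses carrying Wuhan-Hu-1 spike, the screen tracks entry into stably ACE2-expressing cells over 48 hr. Activity is expressed relative to spike particles versus particles lacking any fusion protein.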
Potency is read from the fitted curve at half-maximal effect.

`CC(C)C(N)C(=O)OCC(CO)OCn1cnc2c(=O)[nH]c(N)nc21` (stereo not given): the Potency entry in experiment [1] is “inactive”. Also, in experiment [2], the activity change, negative = inhibition is -6.77%.

Regarding `COc1ccc([C@@H]2CC(=O)c3c(O)cc(O[C@@H]4O[C@H](CO[C@@H]5O[C@@H](C)[C@H](O)[C@@H](O)[C@H]5O)[C@@H](O)[C@H](O)[C@H]4O)cc3O2)cc1O`, the Potency result in experiment [1] and in experiment [2] was “inactive” in each case.

`COc1cccc(-c2c(C)n(Cc3c(F)cccc3C(F)(F)F)c(=O)n(C[C@H](NCCCC(=O)O)c3ccccc3)c2=O)c1F`: in experiment [1], the Potency entry was “inactive”. In experiment [2], the activity change, negative = inhibition is -17.5% and -28.9%.

For the molecule `Cc1ccc(NS(=O)(=O)c2ccc3c(c2)C2C=CCC2C(c2ccc(C(=O)O)cc2)N3)cc1C` (stereo not given), in experiment [1], the Potency entry was “inactive”. In experiment [2], the activity change, negative = inhibition was -18.7%.

As to `C=CCN(/C=C1\C(=O)O[C@@H](COC)[C@]2(C)C1=C(O)C(=O)C1=C2[C@@H](OC(C)=O)C[C@]2(C)C(=O)CC[C@H]12)CC=C`, the Potency entry in experiment [1] and in experiment [2] was “inactive” each time.

In the case of `COC(=O)/C=C/C(=O)OC`, in experiment [1], the Potency result is “inactive”. The activity change, negative = inhibition in experiment [2] is -4.67%.

As for `COc1cc2nc(-c3cc(F)ccc3O)nc(N[C@@H]3CNC[C@H]3C(C)(C)O)c2cc1OC`, the Potency is 3.98 µM (active) in experiment [1] and 5.01 µM (active) in experiment [2].

As for `CC(C)(O)C1CCC(Nc2ccc3ncc(-c4cccc(C(F)(F)F)c4)n3n2)CC1` (stereo not given), in experiment [1], the Potency entry was “inactive”. Moreover, in experiment [2], the activity change, negative = inhibition is -18.1%.

For `CC(=O)O/N=C1/C(c2c(O)[nH]c3cc(Br)ccc23)=Nc2ccccc21`, the Potency result in experiment [1] and in experiment [2] was “inactive” throughout.

With `Nc1nc(F)nc2c1ncn2C1OC(COP(=O)(O)O)C(O)C1O` (stereo not given), in experiment [1], the Potency result was “inactive”. Moreover, in experiment [2], the activity change, negative = inhibition is -9.43%.

Take `Cc1c(-c2c(-c3ccc(F)o3)sc3ncnc(O[C@@H](Cc4ccccc4OCc4ccnn4CC(F)(F)F)C(=O)O)c23)ccc(OCCN2CCN(C)CC2)c1Cl`: the Potency entry in experiment [1] was “inactive”. The activity change, negative = inhibition in experiment [2] was -7.93%.

Turning to `COC(=O)[C@H]1[C@@H](O)[C@@]2(O)c3c(OC)cc(O[C@@H]4O[C@@H]([C@@H](O)CO)CO[C@H]4OC)cc3O[C@@]2(c2ccc(OC)cc2)[C@@H]1c1ccccc1`, the Potency entry in experiment [1] and in experiment [2] was “inactive” in each case.

`O=c1c(-c2ccc(O)cc2)coc2cc(O[C@@H]3O[C@H](CO)[C@@H](O)[C@H](O)[C@H]3O)ccc12`: the Potency result in experiment [1] and in experiment [2] was “inactive” each time.

With `CCOc1ccc(-n2c([C@@H](C)N(Cc3cccnc3)C(=O)Cc3ccc(F)c(C(F)(F)F)c3)nc3ncccc3c2=O)cc1`, the Potency result in experiment [1] is “inactive”. Also, in experiment [2], the activity change, negative = inhibition was -17.6%.

As for `COc1ccc(-c2oc3c(CC=C(C)C)c(OC4O[C@H](CO)[C@@H](O)[C@H](O)[C@H]4O)cc(O)c3c(=O)c2OC2O[C@@H](C)[C@H](O)[C@@H](O)[C@H]2O)cc1` (stereo not given in full), the Potency result in experiment [1] was “inactive”. In addition, the activity change, negative = inhibition in experiment [2] is -18.5%.

`N[C@@H]1CN(c2c(F)cc3c(=O)c(C(=O)O)cn([C@@H]4C[C@@H]4F)c3c2Cl)CC12CC2`: in experiment [1], the Potency entry is “inactive”. Also, in experiment [2], the activity change, negative = inhibition is -5.2%.

As for `Nc1cccc2c1CN([C@H]1CCC(=O)NC1=O)C2=O`, the Potency result in experiment [1] is “inactive”. Also, in experiment [2], the activity change, negative = inhibition was -16.6%.

`N#Cc1ccc(C2CCCc3cncn32)cc1` (stereo not given): the Potency entry in experiment [1] was “inactive”. Moreover, the activity change, negative = inhibition in experiment [2] is -13.4% [at 27.1 µM].

In the case of `Cc1nnc(C(C)C)n1C1CC2CCC(C1)N2CCC(NC(=O)C1CCC(F)(F)CC1)c1ccccc1` (stereo not given), in experiment [1], the Potency entry was “inactive”. Besides, the activity change, negative = inhibition in experiment [2] was -24.8%.

On to `CC[C@H]1OC(=O)[C@H](C)[C@@H](O[C@H]2C[C@@](C)(OC)[C@@H](O)[C@H](C)O2)[C@H](C)[C@@H](O[C@@H]2O[C@H](C)C[C@H](N(C)C)[C@H]2O)[C@](C)(O)C[C@@H](C)C(=O)[C@H](C)[C@@H](O)[C@]1(C)O`, for which the Potency result in experiment [1] and in experiment [2] was “inactive” throughout.

For `N#Cc1ccc(N(Cc2ccc(Br)cc2)n2cnnc2)cc1`, the Potency result in experiment [1] was “inactive”. In addition, the activity change, negative = inhibition in experiment [2] is -18.8%.

In the case of `O=C1CC(c2c[nH]c3ccc(F)cc23)C(=O)N1` (stereo not given), the Potency entry in experiment [1] was “inactive”. The activity change, negative = inhibition in experiment [2] came out at 1.8%.

Regarding `CC(C)N(CCCNC(=O)Nc1ccc(C(C)(C)C)cc1)C[C@H]1O[C@@H](n2cc(Br)c3c(N)ncnc32)[C@H](O)[C@@H]1O`, the Potency in experiment [1] was 31.6 µM (active); in experiment [2] it was 35.5 µM (active).

Regarding `O=C(/C=C/c1ccc2ccc(C(F)(F)F)cc2n1)c1ccncc1`, the Potency result in experiment [1] was “inactive”. Further, the activity change, negative = inhibition in experiment [2] was -5.32%.

As to `O=c1ncccn1[C@@H]1O[C@H](CO)[C@@H](O)[C@H]1O`, the Potency entry in experiment [1] and in experiment [2] was “inactive” throughout.

For the molecule `O=C(c1ccc(/C=C/c2n[nH]c3ccccc23)cc1)N1CCNCC1`, the Potency entry in experiment [1] and in experiment [2] was “inactive” each time.

As to `c1cn2cc(-c3ccc4cn[nH]c4c3)nc(Nc3ccc(N4CCOCC4)cc3)c2n1`, the Potency in experiment [1] was 2.82 µM (active). Also, the activity change, negative = inhibition in experiment [2] is -27%.

Regarding `CONC(=O)c1ccccc1Nc1cc(Nc2cc(C)nn2C(C)C)ncc1Cl`, the Potency entry in experiment [1] is “inactive”. Besides, in experiment [2], the activity change, negative = inhibition is -10.2%.

Take `O=C(Nc1nccs1)C(c1cc(F)ccc1O)N1Cc2ccccc2C1=O` (stereo not given): the Potency entry in experiment [1] is “inactive”. Besides, the activity change, negative = inhibition in experiment [2] is -14.9%.

In the case of `C[C@@H](Oc1cc(C(=O)Nc2ccc(C(=O)N3CCN(C)CC3)cc2)nnc1N)c1c(Cl)ccc(F)c1Cl`, the Potency in experiment [1] was 28.2 µM (active); in experiment [2], 12.6 µM (active).
